We go through 34 molecules from the supplement of paper PMC8975748.

Molecules are shown by their SMILES. Structures can show the parent of a compound that is named as a salt.

The subject of this experiment is Saccharomyces cerevisiae BY4741 SeMeCo community. The experiment can be described thus: z-score of subpopulation abundance vs DMSO median, subpopulation auxotrophic for HLU; higher = larger share of this subpopulation than in DMSO controls. The settings on record: 10 µM; 24 h; SM minimal medium; subpopulation (auxotrophy): HLU. Here is the method: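 Fluorescent four-plasmid SeMeCo (self-establishing metabolically cooperating S. cerevisiae BY4741 community; plasmids pH-mRuby2, pL-mWasabi, pU-eCFP, pM-TagRFP657) was grown 24 h in minimal SM medium with each Selleck FDA-approved drug at 10 µM in 384-well plates. Cells were fixed and imaged by high-content confocal microscopy. For each auxotrophic subpopulation (and the prototroph), a z-score gives the deviation from the DMSO vehicle-control population median.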
In the case of `C#C[C@]1(O)C=C[C@H]2[C@@H]3CCC4=CC(=O)CC[C@@H]4[C@H]3CC[C@@]21CC` [Gestodene], the “z-score of subpopulation abundance” value worked out at 0.11.

With `CN(C)[C@@H]1C(=O)C(C(N)=O)=C(O)[C@@]2(O)C(=O)C3=C(O)c4c(O)ccc(Cl)c4[C@@](C)(O)[C@H]3C[C@@H]12` [Chlortetracycline HCl], the “z-score of subpopulation abundance” value is -0.5.

Regarding `CCN(C)C(=O)Oc1cccc([C@H](C)N(C)C)c1` [Rivastigmine], the “z-score of subpopulation abundance” value was -0.24.

For the molecule `Cc1cc(O)ccc1Cl` [Chlorocresol], the “z-score of subpopulation abundance” value is -0.87.

Consider `Cn1cc(C2=C(c3cn(C4CCN(Cc5ccccn5)CC4)c4ccccc34)C(=O)NC2=O)c2ccccc21`, for which the “z-score of subpopulation abundance” value came out at 0.26.

For `CC(NC(C)(C)C)C(=O)c1cccc(Cl)c1` (centres undefined) [Amfebutamone (Bupropion) HCl], the “z-score of subpopulation abundance” value was -0.82.

Turning to `O=C(O[C@H]1C[N+]2(CCCOc3ccccc3)CCC1CC2)C(O)(c1cccs1)c1cccs1` [Aclidinium Bromide], the “z-score of subpopulation abundance” value was -0.54.

Regarding `CC(C)N(CCC(C(N)=O)(c1ccccc1)c1ccccn1)C(C)C` (centres undefined) [Disopyramide], the “z-score of subpopulation abundance” value is 1.07.

For the molecule `CC[C@H]1[C@@H]2C[C@H]3[C@@H]4N(C)c5ccccc5[C@]45C[C@@H]([C@@H]2[C@H]5O)N3[C@@H]1O` [Ajmaline], the “z-score of subpopulation abundance” value was -0.63.

As for `Oc1cc(Cl)ccc1Oc1ccc(Cl)cc1Cl` [Triclosan], the “z-score of subpopulation abundance” value came to 2.87.

Consider `CN1[C@@H]2C[C@@H](OC(=O)[C@H](CO)c3ccccc3)C[C@H]1[C@@H]1O[C@@H]12` [Scopolamine HBr trihydrate], for which the “z-score of subpopulation abundance” value was -0.91.

As for `Cc1cc(C(C#N)c2ccc(Cl)cc2)c(Cl)cc1NC(=O)c1cc(I)cc(I)c1O` (centres undefined) [Closantel], the “z-score of subpopulation abundance” value turned out to be 0.79.

Take `C[C@@H]1CC[C@H]2[C@@H](C)C(=O)O[C@@H]3O[C@@]4(C)CC[C@@H]1[C@]32OO4` [Artemisinin]: the “z-score of subpopulation abundance” value was -0.05.

Regarding `C=C[C@H]1CN2CC[C@H]1C[C@H]2[C@H](O)c1ccnc2ccccc12` [Cinchonidine], the “z-score of subpopulation abundance” value was -0.48.

For the molecule `CCOC(=O)Nc1ccc(NCc2ccc(F)cc2)cc1N` [Retigabine], the “z-score of subpopulation abundance” value turned out to be 0.77.

`O=C(O[C@H]1C[C@H]2CC[C@@H](C1)[N+]21CCCC1)C(O)(c1ccccc1)c1ccccc1` [Trospium chloride]: the “z-score of subpopulation abundance” value is -0.58.

For `Oc1cccc2cccnc12` [8-Hydroxyquinoline], the “z-score of subpopulation abundance” value was -0.85.

Regarding `CC[C@H]1CN2CC[C@]3(C(=O)Nc4ccccc43)[C@@H]2C[C@@H]1/C(=C\OC)C(=O)OC` [Rhynchophylline], the “z-score of subpopulation abundance” value amounted to 0.21.

With `C=C(C)[C@H]1Cc2c(ccc3c2O[C@@H]2COc4cc(OC)c(OC)cc4[C@@H]2C3=O)O1` [Rotenone (Barbasco)], the “z-score of subpopulation abundance” value is 1.77.

Consider `C[N+]12CCC(CC1)C(OC(=O)C(O)(c1ccccc1)c1ccccc1)C2` (centres undefined) [Clidinium Bromide], for which the “z-score of subpopulation abundance” value is -0.31.

Turning to `CCCN1C[C@H](CSC)C[C@@H]2c3cccc4[nH]cc(c34)C[C@H]21` [Pergolide Mesylate], the “z-score of subpopulation abundance” value is -0.75.

Turning to `C=CC[C@]1(O)CC[C@H]2[C@@H]3CCC4=CC(=O)CCC4=C3C=C[C@@]21C` [Altrenogest], the “z-score of subpopulation abundance” value worked out at 0.03.

For the molecule `COc1ccc2[nH]cc(CCN)c2c1` [5-Methoxytryptamine], the “z-score of subpopulation abundance” value was 0.69.

Regarding `CN(C)[C@@H]1C(=O)C(C(N)=O)=C(O)[C@@]2(O)C(=O)C3=C(O)c4c(O)cccc4[C@@](C)(O)[C@H]3[C@H](O)[C@@H]12` [Oxytetracycline Dihydrate], the “z-score of subpopulation abundance” value is 0.15.

Turning to `CN[C@@H]1[C@@H](O)[C@@H](O[C@@H]2[C@@H](O)[C@H](O[C@H]3O[C@H]([C@@H](C)O)[C@@H](O)[C@H](O)[C@H]3N)[C@@H](N)C[C@H]2N)OC[C@]1(C)O` [Geneticin (G418 Sulfate)], the “z-score of subpopulation abundance” value came out at 0.77.

As for `Nc1nc(N)nc(NC2CC2)n1` [Cyromazine], the “z-score of subpopulation abundance” value came to 0.88.

Take `CCN(C)C(=O)Oc1cccc([C@H](C)N(C)C)c1` [Rivastigmine Tartrate]: the “z-score of subpopulation abundance” value is -0.41.

Take `CN(C)[C@@H]1C(=O)C(C(N)=O)=C(O)[C@@]2(O)C(=O)C3=C(O)c4c(O)cccc4[C@@](C)(O)[C@H]3[C@H](O)[C@@H]12` [Oxytetracycline (Terramycin)]: the “z-score of subpopulation abundance” value is 0.16.

For `C=CN1CCCC1=O.II` [Povidone iodine], the “z-score of subpopulation abundance” value is 2.59.

As to `CN1[C@@H]2CC[C@H]1C[C@@H](OC(=O)[C@H](CO)c1ccccc1)C2` [Hyoscyamine], the “z-score of subpopulation abundance” value came out at 0.2.

With `COc1cc2c(cc1OC)C1CC(=O)C(CC(C)C)CN1CC2` (centres undefined) [Tetrabenazine (Xenazine)], the “z-score of subpopulation abundance” value is -0.31.

In the case of `CN1[C@@H]2CC[C@H]1C[C@@H](OC(=O)C(CO)c1ccccc1)C2` (some centres undefined) [Atropine sulfate monohydrate], the “z-score of subpopulation abundance” value is -0.61.

As for `CC[C@@]1(O)C(=O)OCc2c1cc1n(c2=O)Cc2cc3ccccc3nc2-1` [Camptothecin], the “z-score of subpopulation abundance” value is -0.42.

On to `CCN(CC)CCOC(=O)C(O)(c1ccccc1)c1ccccc1` [Benactyzine hydrochloride], for which the “z-score of subpopulation abundance” value was found to be 0.38.
